From PubChem BioAssay
This is a sample that favours compounds with a hit; in the whole collection about 3.5% have one here.
TEAD-YAP block – TEAD-YAP interaction inhibition; HEK-TIYL cells, TEAD-Gal4/YAP UAS-luciferase luminescence; inhibition, % at 9.12 µM; hit rate 1.4% among 640,000; AID 1259422; in the data active = inhibition above about 32%
FBW7 act – activators of human E3 ligase FBW7; Q969H0; AlphaScreen FBW7–phospho-cyclin E peptide binding, activator screen; normalized activity (activation), % at 26.1 µM; hit rate 0.13% among 650,000; AID 1259310; in the data active = normalized activity above about 1.9%;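 also: purified mutant Fbw7 with reduced substrate affinity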
GPR151 activ – activators of human GPR151. Q8TDV0. hit rate 1% among 650,000. PathHunter beta-arrestin GPR151 cells, luminescence. activation, % at 11.2 µM; in the data active = activation above about 4.9%
MITF primary – blocks human microphthalmia-associated transcription factor. AlphaScreen MITF homodimerization, bead proximity signal. hit rate 0.91% among 650,000. O75030. inhibition, % at 2.6 µM; in the data active = inhibition above about 50%
Target sequence (O75030 whole entry, looked up): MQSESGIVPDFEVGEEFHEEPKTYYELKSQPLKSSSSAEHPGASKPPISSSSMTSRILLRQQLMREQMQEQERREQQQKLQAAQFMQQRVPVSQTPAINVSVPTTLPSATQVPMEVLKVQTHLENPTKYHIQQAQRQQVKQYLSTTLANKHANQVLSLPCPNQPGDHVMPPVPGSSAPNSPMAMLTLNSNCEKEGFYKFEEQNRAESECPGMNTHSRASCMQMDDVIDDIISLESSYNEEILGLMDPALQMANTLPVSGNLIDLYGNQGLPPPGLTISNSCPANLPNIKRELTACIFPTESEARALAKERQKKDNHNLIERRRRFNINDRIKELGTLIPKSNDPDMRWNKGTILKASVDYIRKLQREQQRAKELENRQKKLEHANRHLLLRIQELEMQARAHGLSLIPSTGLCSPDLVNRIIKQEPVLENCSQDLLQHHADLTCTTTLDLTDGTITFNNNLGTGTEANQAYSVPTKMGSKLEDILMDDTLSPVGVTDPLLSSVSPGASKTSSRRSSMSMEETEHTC
GPR151 conf act – confirmation of human GPR151 activators | shares compounds with GPR151 activ | GPR151 PathHunter beta-arrestin cells, luminescence, 90 min; % of EA-reagent control over plate median | activation, % at 11.2 µM | 6,700 tested, under 10 active | AID 1508609;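 active = mean percent activation across replicates above the confirmation screen cutoff of 4.91%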
GPR119 ag – activates human GPR119 in a GPR151 counter-screen | shares compounds with GPR151 activ | GPR119 PathHunter beta-arrestin cells, luminescence, 90 min; 0 = compound-well median, 100 = enzyme-acceptor control | activation, % at 11.2 µM | hit rate 0.3% among 6,700;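 active = mean percent activation in the counterscreen above 29.09%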;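 also: counterscreen on off-target GPR119 to flag nonselective hits from the GPR151 activator screen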
Each line names hits and unclear results; the compound was inactive in the other large screens (follow-up assays come after a bar, where shown); ! = not confirmed by another sample.

O=C1COc2ccc(C(=O)COC(=O)c3c(F)cccc3F)cc2N1	none
O=C(Nc1nnc(S(=O)(=O)N2CCCCC2)s1)c1ccc(Cl)cc1	GPR151 activ 5.6 | GPR151 conf act inactive | GPR119 ag inactive
CN(Cc1ccccc1)c1ccnc2c(-c3cccnc3)cnn12	none
Cc1ccc(Oc2cc([N+](=O)[O-])ccc2C#N)c(-n2nc3ccccc3n2)c1	none
NNC(=O)CCN1CCN(Cc2ccc3c(c2)OCO3)CC1	GPR151 activ 8.5 | GPR151 conf act inactive | GPR119 ag inactive
CN(C)c1ccc(-c2cnc3c(n2)[nH]c(=O)n3-c2ccccc2)cc1	GPR151 activ 6.0 | GPR151 conf act inactive | GPR119 ag inactive
COc1ccccc1NC(=O)CSc1nnc(COc2ccc(C)cc2)n1C	GPR151 activ 5.3 | GPR151 conf act inactive | GPR119 ag inactive
CCOC(=O)c1c(C)nc2c(c1C)C(=O)CC(C)(C)C2	none
O=C(CSc1ccc([N+](=O)[O-])cn1)Nc1cccc(C(F)(F)F)c1	GPR151 activ 5.6 | GPR151 conf act inactive | GPR119 ag inactive
Cc1cc2ncn(CCC(=O)NC3CCCC3)c2cc1C	none
O=C(O)COc1ccc(N2C(=O)c3ccccc3C2=O)cc1	none
Nc1ncc(Br)cc1S(=O)(=O)NC1CCCCC1	none
COc1cccc(/C=C2N=C(/C=C/c3cccc(Cl)c3Cl)OC\2=O)c1OC	none
CCOC(=O)Cc1csc(NC(=O)CSc2nc(C)cc(C)n2)n1	GPR151 activ 5.6 | GPR151 conf act inactive | GPR119 ag inactive
Cc1c(Cl)cccc1N(CC(=O)Nc1ccc(F)c(Cl)c1)S(C)(=O)=O	GPR151 activ 5.5 | GPR151 conf act inactive | GPR119 ag inactive
O=C(Nc1ccc(S(=O)(=O)NC2CCCCC2)cc1)Nc1cccc(Cl)c1	GPR151 activ 5.1 | GPR151 conf act inactive | GPR119 ag inactive
CNC(=O)/C(=C/c1cccc([N+](=O)[O-])c1)NC(=O)c1ccc(C(C)(C)C)cc1	GPR151 activ 6.0 | GPR151 conf act inactive | GPR119 ag inactive
Cc1ccc(/C=C2/SC(=S)N(Cc3cccnc3)C2=O)cc1	none
O=C(Cn1nc([N+](=O)[O-])n(CC(=O)N2CCOCC2)c1=O)N1CCOCC1	none
CCOc1ccc(NS(=O)(=O)c2ccc(CN3C(=O)c4cccnc4C3=O)cc2)cc1	none
Cc1cc(S(=O)(=O)NC2CCCCC2)ccc1OCC(=O)Nc1ccc2c(c1)OCO2	none
Fc1cccc(Nc2nc3nonc3nc2Nc2cccc(F)c2)c1	none
COc1ccc(OC)c(NC(=O)CC2C(=O)NCCN2C(=O)C(F)(F)F)c1 (stereo unspecified)	GPR151 activ 7.0 | GPR151 conf act inactive | GPR119 ag inactive
Cc1nc(-c2ccc(NC(=O)c3ccc(C)c(C)c3)cc2)cs1	none
CC1(C)Cc2ccccc2/C(=C/C(=O)C(=O)NCc2ccccc2)N1	GPR151 activ 6.6 | GPR151 conf act inactive | GPR119 ag inactive
CCOC(=O)C1=C(C)Nc2nc(C(F)(F)F)nn2C1c1ccc(OC(F)F)cc1 (stereo unspecified)	none
CC(=O)Nc1nnc(SCC(=O)Nc2cccc(Cl)c2C)s1	GPR151 activ 8.7 | GPR151 conf act inactive | GPR119 ag inactive
O=C1NN(c2ccc(F)c(Cl)c2)C(=O)/C1=C\c1cccc(I)c1	GPR151 activ 5.2 | GPR151 conf act inactive | GPR119 ag inactive
Cc1ccc(C)c(-c2cc(C(=O)NN3CCOCC3)c3ccccc3n2)c1	GPR151 activ 5.4 | GPR151 conf act inactive | GPR119 ag inactive
C=CCOc1ccc(Br)cc1/C=N/N1C(=O)C2C3C=CC(CC3)C2C1=O (stereo unspecified)	none
Cc1nn(C)cc1CN(C)C(Cc1ccccc1)C1CCN(C(=O)Cc2ccn(C)c2)CC1 (stereo unspecified)	none
N#Cc1ccc(C(=O)Nc2nn[nH]n2)cc1	none
C=CCSC1=C(C#N)C(c2ccccc2)C(C(=O)OC)C(=O)N1 (stereo unspecified)	none
COc1ccc(N2CC(NC(=O)Nc3ccccc3C(N)=O)CC2=O)cc1OC (stereo unspecified)	GPR151 activ 5.4 | GPR151 conf act inactive | GPR119 ag inactive
CC(=O)Nc1ccc(NC(=O)c2oc3cc(C)c(C)cc3c2C)cc1	GPR151 activ 23 | GPR151 conf act inactive | GPR119 ag inactive
CC(=O)c1ccc2ccccc2c1OC(=O)c1ccc(Br)o1	GPR151 activ 6.3 | GPR151 conf act inactive | GPR119 ag inactive
CCOc1cc(/C=C(\C#N)C(=O)c2ccccc2)ccc1OCCn1c([N+](=O)[O-])cnc1C	GPR151 activ 8.9 | GPR151 conf act inactive | GPR119 ag inactive
CC1CN(Cc2ccccc2[N+](=O)[O-])CC(C)O1 (stereo unspecified)	none
Cc1ccc(OCCOc2ccc(Oc3nc(N(C)C)nc(N(C)C)n3)nn2)cc1	GPR151 activ 5.3 | GPR151 conf act inactive | GPR119 ag inactive
CCOC(=O)CSc1nc2ccccc2c(=O)n1Cc1ccccc1OC	GPR151 activ 5.2 | GPR151 conf act inactive | GPR119 ag inactive
COc1ccc(OC)c(C2C(C#N)=C(N)N(c3ncn[nH]3)C3=C2C(=O)CCC3)c1 (stereo unspecified)	none
COc1ccccc1N1CCN(C(=O)Cn2c(-c3ccccc3)cc(C(C)=O)c2C)CC1	none
Cc1cc(C)c(S(=O)(=O)Nc2ccc3c(c2)OCCO3)c(C)c1	none
CCn1cc(CCC(=O)NC(C)C)c2ccccc21	GPR151 activ 5.6 | GPR151 conf act inactive | GPR119 ag inactive
COc1cc(Nc2nc(C)cc(NC3CC3)n2)cc(OC)c1OC	GPR151 activ 5.9 | GPR151 conf act inactive | GPR119 ag inactive
CCC(C)NC(=O)c1ccc(C)cc1C (stereo unspecified)	none
Cc1ccc(-c2nc(N3CCN(C)CC3)c3ccccc3n2)cc1	none
O=C(NCCCc1ccccc1)C1CCN(C(=O)N2CCOc3ccccc32)CC1	GPR151 activ 6.1 | GPR151 conf act inactive | GPR119 ag inactive
CCOc1ccccc1CN1CCN(C2CCN(c3ccccc3F)CC2)CC1CCO (stereo unspecified)	GPR151 activ 11 | GPR151 conf act inactive | GPR119 ag inactive
COc1ccc2ccccc2c1CN1CCN(CC(C)(C)C)C(CCO)C1 (stereo unspecified)	GPR151 activ 7.7 | GPR151 conf act inactive | GPR119 ag inactive
COc1ccc(C(=O)Oc2cc(N)n(S(=O)(=O)c3ccc(C)cc3)n2)cc1OC	GPR151 activ 6.3 | GPR151 conf act inactive | GPR119 ag inactive
CN1CC[C@H](Oc2ccc(C(=O)Nc3ccc4[nH]ncc4c3)cn2)C1	none
CC1(C)Oc2ccc(C(=O)NC3CCCC3)cc2N(CC(=O)NCc2ccccc2)C1=O	none
